# Data taken from the supplement of paper PMC8728848.
# Many of the other results were omitted from the sample, so the strongest signals are more common in it than they were.
# B1: Epa1 (Candida glabrata) (protein)
# chain: MGSSHHHHHHSSGLVPRGSHMTSSNDISLASKDPTTFPLGCSPDITTPKKGLSMELYSYDFRKKGSYPCWDAAYLDPNYPRTGYKSHRLLAKVDGVTGNINFYYHATKGCTPQLGHLPASYNYPKPLTMTNFTMLLYGYFRPKVTGFHTFTISADDLLFVNFGAGNAFDCCRRDSSADHFGNYQAYAIWGSKTAKDELTVHLDAGVYYPIRLFYNNREYDGALSFTFKTESNENTVSDFSEYFFSLDDTEEGCPGLISYD
# Experiments:
# Test in all cases: glycan array binding signal (z-score within array); higher = stronger binding
# Settings in all cases: glycan notation: IUPAC condensed, linker removed
# Fuc(a1-2)Gal = biological target: Fuc(a1-2)Gal
# In short: (§1)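 Glycan array data came from 3228 arrays in the Consortium for Functional Glycomics database, and only arrays with an available protein sequence were kept. Glycan names were put into IUPAC-condensed notation, and columns mapping to the same glycan were averaged. The binding signal is a within-array Z-score, averaged across arrays of one protein sequence run at different concentrations or buffers and across linkers. A negative Z-score can be read as non-binding.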
# Fuc(a1-2)Gal(b1-3)GalNAc = biological target: Fuc(a1-2)Gal(b1-3)GalNAc
# In short: as §1
# [1] = biological target: Fuc(a1-2)Gal(b1-4)GlcNAc(b1-2)Man(a1-3)[Fuc(a1-2)Gal(b1-4)GlcNAc(b1-2)Man(a1-6)]Man(b1-4)GlcNAc(b1-4)[Fuc(a1-6)]GlcNAc
# In short: as §1
# Fuc(a1-2)[Gal(a1-3)]Gal = biological target: Fuc(a1-2)[Gal(a1-3)]Gal
# In short: as §1
# [2] = biological target: Fuc(a1-2)[Gal(a1-3)]Gal(b1-3)GlcNAc(b1-2)Man(a1-3)[Fuc(a1-2)[Gal(a1-3)]Gal(b1-3)GlcNAc(b1-2)Man(a1-6)]Man(b1-4)GlcNAc(b1-4)GlcNAc
# In short: as §1
# [3] = biological target: Fuc(a1-2)[GalNAc(a1-4)]Gal(b1-4)GlcNAc
# In short: as §1
# Gal(b1-3)Gal = biological target: Gal(b1-3)Gal
# In short: as §1
# Gal(b1-3)Gal(b1-4)GlcNAc = biological target: Gal(b1-3)Gal(b1-4)GlcNAc
# In short: as §1
# Gal(b1-3)GalNAc = biological target: Gal(b1-3)GalNAc
# In short: as §1
# Gal(b1-3)GalNAc(b1-3)Gal = biological target: Gal(b1-3)GalNAc(b1-3)Gal
# In short: as §1
# [4] = biological target: Gal(b1-3)GalNAc(b1-4)Gal(b1-4)Glc
# In short: as §1
# [5] = biological target: Gal(b1-3)GalNAc(b1-4)[Neu5Ac(a2-3)]Gal(b1-4)Glc
# In short: as §1
# [6] = biological target: Gal(b1-3)GlcNAc(b1-2)Man(a1-3)[GlcNAc(b1-4)][Gal(b1-3)GlcNAc(b1-2)Man(a1-6)]Man(b1-4)GlcNAc(b1-4)GlcNAc
# In short: as §1
# [7] = biological target: Gal(b1-3)[Neu5Ac(a2-6)]GalNAc
# In short: as §1
# [8] = biological target: Gal(b1-3)[Neu5Ac(a2-6)]GlcNAc(b1-4)Gal(b1-4)Glc
# In short: as §1
# [9] = biological target: Gal(b1-4)GalNAc(a1-3)[Fuc(a1-2)]Gal(b1-4)GlcNAc
# In short: as §1
# Gal(b1-4)Glc6S = biological target: Gal(b1-4)Glc6S
# In short: as §1
# [10] = biological target: Gal(b1-4)GlcNAc(b1-2)Man(a1-6)[Man(a1-3)]Man(b1-4)GlcNAc(b1-4)GlcNAc
# In short: as §1
# [11] = biological target: Gal(b1-4)GlcNAc(b1-3)Gal(b1-3)GlcNAc
# In short: as §1
# [12] = biological target: Gal(b1-4)GlcNAc(b1-3)Gal(b1-4)Glc
# In short: as §1
# [13] = biological target: Gal(b1-4)GlcNAc(b1-3)Gal(b1-4)GlcNAc(b1-2)[Gal(b1-4)GlcNAc(b1-3)Gal(b1-4)GlcNAc(b1-6)]Man(a1-6)[Gal(b1-4)GlcNAc(b1-3)Gal(b1-4)GlcNAc(b1-2)Man(a1-3)]Man(b1-4)GlcNAc(b1-4)[Fuc(a1-6)]GlcNAc
# In short: as §1
# [14] = biological target: Gal(b1-4)GlcNAc(b1-3)Gal(b1-4)GlcNAc(b1-3)Gal(b1-4)GlcNAc(b1-2)[Gal(b1-4)GlcNAc(b1-3)Gal(b1-4)GlcNAc(b1-3)Gal(b1-4)GlcNAc(b1-6)]Man(a1-6)[Gal(b1-4)GlcNAc(b1-3)Gal(b1-4)GlcNAc(b1-3)Gal(b1-4)GlcNAc(b1-2)Man(a1-3)]Man(b1-4)GlcNAc(b1-4)[Fuc(a1-6)]GlcNAc
# In short: as §1
# [15] = biological target: Gal(b1-4)GlcNAc(b1-6)Gal(b1-4)GlcNAc
# In short: as §1
# [16] = biological target: Gal(b1-4)GlcNAc(b1-6)[Gal(b1-3)]GalNAc
# In short: as §1
# Gal(b1-6)Gal = biological target: Gal(b1-6)Gal
# In short: as §1
# Gal3S(b1-4)GlcNAc = biological target: Gal3S(b1-4)GlcNAc
# In short: as §1
# [17] = biological target: Gal3S(b1-4)[Fuc(a1-3)]GlcNAc6S
# In short: as §1
# Gal6P(b1-4)GlcNAc = biological target: Gal6P(b1-4)GlcNAc
# In short: as §1
# Gal6S(b1-3)GlcNAc6S = biological target: Gal6S(b1-3)GlcNAc6S
# In short: as §1
# [18] = biological target: GalNAc(a1-3)GalNAc(b1-3)Gal(a1-4)Gal(b1-4)GlcNAc
# In short: as §1
# [19] = biological target: GlcA3S(b1-3)Gal(b1-4)GlcNAc(b1-2)Man
# In short: as §1
# [20] = biological target: GlcNAc(b1-3)Gal(b1-4)GlcNAc(b1-6)[Gal(b1-3)]GalNAc
# In short: as §1
# Man(a1-2)Man(a1-3)Man = biological target: Man(a1-2)Man(a1-3)Man
# In short: as §1
# [21] = biological target: Man(a1-3)[Man(a1-6)]Man(b1-4)GlcNAc(b1-4)[Fuc(a1-6)]GlcNAc
# In short: as §1
# Man(b1-4)GlcNAc = biological target: Man(b1-4)GlcNAc
# In short: as §1
# [22] = biological target: Neu5Ac(a2-3)Gal(b1-3)GlcNAc(b1-2)Man(a1-3)[Neu5Ac(a2-3)Gal(b1-3)GlcNAc(b1-2)Man(a1-6)]Man(b1-4)GlcNAc(b1-4)GlcNAc
# In short: as §1
# [23] = biological target: Neu5Ac(a2-3)Gal(b1-3)GlcNAc(b1-6)GalNAc
# In short: as §1
# [24] = biological target: Neu5Ac(a2-3)Gal(b1-4)GlcNAc(b1-3)Gal
# In short: as §1
# [25] = biological target: Neu5Ac(a2-3)Gal(b1-4)GlcNAc(b1-3)Gal(b1-4)GlcNAc(b1-2)Man(a1-3)[Neu5Ac(a2-3)Gal(b1-4)GlcNAc(b1-3)Gal(b1-4)GlcNAc(b1-2)Man(a1-6)]Man(b1-4)GlcNAc(b1-4)GlcNAc
# In short: as §1
# [26] = biological target: Neu5Ac(a2-3)Gal(b1-4)GlcNAc(b1-6)[Gal(b1-3)]GalNAc
# In short: as §1
# [27] = biological target: Neu5Ac(a2-3)Gal(b1-4)[Fuc(a1-3)]GlcNAc(b1-2)Man
# In short: as §1
# [28] = biological target: Neu5Ac(a2-3)Gal(b1-4)[Fuc(a1-3)]GlcNAc(b1-3)Gal(b1-4)GlcNAc
# In short: as §1
# [29] = biological target: Neu5Ac(a2-3)[Neu5Ac(a2-6)]GalNAc
# In short: as §1
# [30] = biological target: Neu5Ac(a2-6)Gal(b1-4)GlcNAc(b1-2)Man(a1-3)[GlcNAc(b1-4)][Neu5Ac(a2-6)Gal(b1-4)GlcNAc(b1-2)Man(a1-6)]Man(b1-4)GlcNAc(b1-4)GlcNAc
# In short: as §1
# [31] = biological target: Neu5Ac(a2-6)Gal(b1-4)GlcNAc(b1-2)Man(a1-6)[Gal(b1-4)GlcNAc(b1-2)Man(a1-3)]Man(b1-4)GlcNAc(b1-4)GlcNAc
# In short: as §1
# [32] = biological target: Neu5Ac(a2-6)Gal(b1-4)GlcNAc(b1-3)Gal(b1-4)GlcNAc(b1-3)Gal(b1-4)GlcNAc
# In short: as §1
# [33] = biological target: Neu5Ac(a2-6)Gal(b1-4)GlcNAc(b1-3)Gal(b1-4)[Fuc(a1-3)]GlcNAc(b1-3)Gal(b1-4)[Fuc(a1-3)]GlcNAc
# In short: as §1
# [34] = biological target: Neu5Ac(a2-6)Gal(b1-4)GlcNAc6S
# In short: as §1
# [35] = biological target: Neu5Ac(b2-6)Gal(b1-4)GlcNAc
# In short: as §1
# [36] = biological target: Neu5Gc(a2-8)Neu5Gc(a2-6)Gal(b1-4)GlcNAc
# In short: as §1
binder,measurement,setting,value
B1,glycan array binding signal (z-score),Fuc(a1-2)Gal,-0.506
same,glycan array binding signal (z-score),Fuc(a1-2)Gal(b1-3)GalNAc,-0.25
same,glycan array binding signal (z-score),[1],-0.2
same,glycan array binding signal (z-score),Fuc(a1-2)[Gal(a1-3)]Gal,-0.213
same,glycan array binding signal (z-score),[2],-0.325
same,glycan array binding signal (z-score),[3],-0.299
same,glycan array binding signal (z-score),Gal(b1-3)Gal,3.63
same,glycan array binding signal (z-score),Gal(b1-3)Gal(b1-4)GlcNAc,8.5
same,glycan array binding signal (z-score),Gal(b1-3)GalNAc,3.51
same,glycan array binding signal (z-score),Gal(b1-3)GalNAc(b1-3)Gal,6.23
same,glycan array binding signal (z-score),[4],9.89
same,glycan array binding signal (z-score),[5],4.04
same,glycan array binding signal (z-score),[6],0.171
same,glycan array binding signal (z-score),[7],4.22
same,glycan array binding signal (z-score),[8],-0.213
same,glycan array binding signal (z-score),[9],-0.197
same,glycan array binding signal (z-score),Gal(b1-4)Glc6S,0.304
same,glycan array binding signal (z-score),[10],-0.169
same,glycan array binding signal (z-score),[11],-0.155
same,glycan array binding signal (z-score),[12],0.551
same,glycan array binding signal (z-score),[13],3.08
same,glycan array binding signal (z-score),[14],3.06
same,glycan array binding signal (z-score),[15],3.12
same,glycan array binding signal (z-score),[16],4.02
same,glycan array binding signal (z-score),Gal(b1-6)Gal,0.429
same,glycan array binding signal (z-score),Gal3S(b1-4)GlcNAc,-0.442
same,glycan array binding signal (z-score),[17],-0.394
same,glycan array binding signal (z-score),Gal6P(b1-4)GlcNAc,-0.272
same,glycan array binding signal (z-score),Gal6S(b1-3)GlcNAc6S,-0.014
same,glycan array binding signal (z-score),[18],-0.312
same,glycan array binding signal (z-score),[19],-0.3
same,glycan array binding signal (z-score),[20],1.03
same,glycan array binding signal (z-score),Man(a1-2)Man(a1-3)Man,-0.318
same,glycan array binding signal (z-score),[21],-0.271
same,glycan array binding signal (z-score),Man(b1-4)GlcNAc,-0.281
same,glycan array binding signal (z-score),[22],-0.325
same,glycan array binding signal (z-score),[23],-0.293
same,glycan array binding signal (z-score),[24],-0.288
same,glycan array binding signal (z-score),[25],-0.257
same,glycan array binding signal (z-score),[26],1.45
same,glycan array binding signal (z-score),[27],-0.346
same,glycan array binding signal (z-score),[28],-0.214
same,glycan array binding signal (z-score),[29],-0.328
same,glycan array binding signal (z-score),[30],-0.32
same,glycan array binding signal (z-score),[31],-0.14
same,glycan array binding signal (z-score),[32],-0.267
same,glycan array binding signal (z-score),[33],-0.272
same,glycan array binding signal (z-score),[34],-0.335
same,glycan array binding signal (z-score),[35],-0.248
same,glycan array binding signal (z-score),[36],-0.309
